Bioassay records deposited in PubChem BioAssay by National Center for Advancing Translational Sciences (NCATS).
Hits are enriched below; roughly 3.1% of the tested compounds scored in any of these assays.
Nrf2 activator: activates Nrf2 signaling; AREc32 ARE-luciferase reporter (MCF7-derived line), luminescence, 24 h; actives 0.31% (n = 410,000); Potency, µM (series often up to 46.1 µM), actives largely listed as activators; AID 624171; also: nearly all actives have a fitted effect of over 65% in size
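AREc32 cells carrying an ARE-driven firefly luciferase reporter were seeded at 1000 cells/well in OPTI-MEM with 5% FBS, then exposed to compound for 24 hr at 37 deg C. Luminescence was read with Steady-Glo after 30 min at RT.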
IL2 activator: IL-2 activation; IL-2 activation reporter assay, cell-based qHTS; stimulated with anti-CD3/CD4/CD28 beads; in transgenic mouse T cells; activation, % (series mostly up to about 46 µM); actives 0.065% (n = 360,000); AID 652025; in the data active = activation above about 50%; inconclusive = mostly about 30% to 49%
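Unstimulated transgenic mouse T cells preincubated 60 min with compound, then stimulated with anti-CD3/anti-CD4-coated beads plus anti-CD28 for 18 h at 37 degrees C. IL-2 response read as EGFP and DsRed fluorescence by plate cytometry.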
ELG1 repair inh: blocks ELG1-dependent DNA repair in HEK293T cells; actives 2.3% (n = 330,000); HEK293T ELG1-luciferase reporter, luminescence, 16 h; DNA damage induced by 5-fluorouridine; AID 504467; Potency, µM (doses to about 46.1 µM), most hits filed as inhibitors; also: nearly all actives have a fitted effect of over 55% in size
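Step one: seed 2,000 cells per well. Step two: pin-transfer compound or DMSO alongside 5-fluorouridine. Step three: incubate 16 hr, 37 °C, 5% CO2. Step four: add ONE-Glo, wait 30 min, read luminescence.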
BRCA1 expr up: increases BRCA1 expression; MCF7-BRCA1-FFLuc reporter, luminescence, 48 h; response scale: scaled: vehicle 0%, 10 µM genistein 100%; Potency, µM (series often up to 46.1 µM), usual class: activators; actives 1.1% (n = 380,000); also: nearly all actives have a fitted effect of over 80% in size
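MCF7-BRCA1-FFLuc, 2000 cells/well; 2 h attach, 37 °C/5% CO2; compound 48 h; luciferase substrate 15 min; luminescence end-point. Norm. to genistein 10 microM max activation and DMSO; concentration-response curves fitted.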
Large screens that a line does not name were inactive. Unless noted, calls follow the shape of the dose curve; as a rule, active = well fitted curve in the direction sought with a large enough effect; inconclusive = small, poorly fitted or top-dose-only effect, or another doubt; inactive = no such curve, though single readings can be large; an effect the other way counts as inactive or inconclusive.

CCOC(=O)c1c(NC(=O)C2COc3ccccc3O2)sc2c1CCN(Cc1ccccc1)C2 (stereo unspecified)	none
CN(CCc1ccccn1)C(=O)CCc1nnc(CCCc2ccccc2)o1	ELG1 repair inh inconclusive, BRCA1 expr up 13µM
Cc1ccc(SC2=C(Sc3ccc(C)cc3)C(=O)c3ccccc3C2=O)cc1	ELG1 repair inh inconclusive
Cc1ccc(/C(N)=N/OC(=O)c2ccc3ccccc3c2)cc1	ELG1 repair inh inconclusive
COc1ccc(NC(=O)c2sc3nc(C)nc(N4CCN(c5ccccn5)CC4)c3c2C)cc1Cl	ELG1 repair inh 3.26µM
O=C(Nc1ccccc1)Nc1nnc(CSCc2ccccc2Cl)s1	ELG1 repair inh inconclusive
CCCCNC(=O)c1[nH]c(C2CCNCC2)nc1-c1cccc(C(F)(F)F)c1	none (no result: Nrf2 activator, ELG1 repair inh, BRCA1 expr up)
S=c1nc[nH]c2n[nH]nc12	none (no result: Nrf2 activator, IL2 activator, ELG1 repair inh)
COc1ccccc1CCNC(=O)c1ccc2c(c1)c(C)c(C)n2C	none (no result: IL2 activator, ELG1 repair inh, BRCA1 expr up)
COc1ccc2ccccc2c1/C=N/Nc1ccc(Cl)c(C(=O)O)c1	none
CCCn1c(NC(=O)c2ccc([N+](=O)[O-])o2)nc2ccccc21	Nrf2 activator 12.6µM, ELG1 repair inh inconclusive
CCOc1ccc(NC(=O)Nc2ccon2)cc1	ELG1 repair inh inconclusive, BRCA1 expr up 10µM
CC(=O)c1ccc(N2CCN(C(=S)Nc3ccc(Oc4ccccc4)cc3)CC2)cc1	ELG1 repair inh 5.8µM
COc1cccc(/C=N/Nc2nc(Nc3ccccc3)nc(-n3nc(C)cc3C)n2)c1O	ELG1 repair inh 2.6µM
O=C(OCCOc1ccccc1)c1cccc(S(=O)(=O)N2CCOCC2)c1	none
Cc1ccc(S(=O)(=O)Nc2ccc(Br)cc2C(NCC(=O)O)c2ccccc2)cc1 (stereo unspecified)	none
CCn1c(=O)n(CC)c2cc(S(N)(=O)=O)c(C)cc21	none
O=C(Nc1cccc(F)c1)Nc1ccc(Cl)cn1	ELG1 repair inh inconclusive
Cc1nc(S(=O)(=O)NC2CCCCC2)c(C#N)c(C)c1Cl	Nrf2 activator 13µM
COC(=O)c1cn(-c2ccccc2)nc1-c1ccc(OC)cc1	ELG1 repair inh 25.9µM
COc1ccc2[nH]c(=O)c(CN(Cc3cccs3)S(=O)(=O)c3cccc4nsnc34)cc2c1	ELG1 repair inh 1.3µM
CC(=O)c1ccc(NC(=O)CN2CCN(c3ncccn3)CC2)cc1	none
COc1cc(/C=C2\SC(N)=NC2=O)ccc1O	ELG1 repair inh 10.3µM
CCOC(=O)CSc1nc(-c2ccc(F)cc2)cc(C(F)(F)F)c1C#N	none (no result: IL2 activator, ELG1 repair inh, BRCA1 expr up)
Cc1ccc(-c2nn(-c3ccccc3)cc2CO)o1	ELG1 repair inh inconclusive, BRCA1 expr up 3.5µM
O=C(O)c1ccc(-n2ncc(Cl)c(Cl)c2=O)cc1	Nrf2 activator inconclusive (no result: ELG1 repair inh)
O=C(CCCn1c(=O)c2cccn2c2ccccc21)Nc1cccc(Cl)c1	none (no result: IL2 activator, ELG1 repair inh, BRCA1 expr up)
Cc1nc(N2CCOCC2)c2c(C)c(C(=O)Nc3ccccc3Cl)sc2n1	none
COc1ccc(COc2cc(-c3cccc(OC)c3)nc3ccc(NC(=O)c4ccc(Cl)cc4)cc23)cc1	ELG1 repair inh inconclusive
CCN(CC)C(=O)Cn1c(=O)c2ccccc2n2c(=S)sc(-c3cccc(C)c3)c12	IL2 activator 94
C/C(=N/NC(=O)c1nnn(-c2nonc2N)c1CSc1ccc(C)cc1)c1ccncc1	none (no result: ELG1 repair inh)
CC(=O)N1c2ccc(S(=O)(=O)N3CCC(C(=O)N4CCN(c5ccccc5F)CC4)CC3)cc2CC1C (stereo unspecified)	ELG1 repair inh 21µM
Cc1cccc(NC(=O)c2ccc(OCC3CCCO3)cc2)c1C (stereo unspecified)	ELG1 repair inh inconclusive, BRCA1 expr up 14µM
Cn1cc(-c2ccc(C(=O)Nc3cccc(Oc4ccccc4)c3)c3occc23)cn1	BRCA1 expr up 11.2µM (no result: ELG1 repair inh)
Cc1ccc(/C=C/C(=O)Nc2ccc(N(C)C)cc2)o1	ELG1 repair inh inconclusive, BRCA1 expr up 4µM
O=C(COC(=O)C1CCN(S(=O)(=O)c2cc([N+](=O)[O-])ccc2Cl)CC1)Nc1ncc(Cl)cc1Cl	Nrf2 activator inconclusive
CS(=O)(=O)N1CCN(/[N+]([O-])=N/Oc2ccc([N+](=O)[O-])cc2[N+](=O)[O-])CC1 (tested in a mixture with another compound)	none (no result: Nrf2 activator, IL2 activator, ELG1 repair inh)
CC(=O)Nc1ccccc1OCc1cc(=O)n2c(C)csc2n1	none (no result: IL2 activator, ELG1 repair inh)
COC(=O)C1=CN(c2ccc(OC)cc2OC)C(N)=C(C#N)C1c1cccc([N+](=O)[O-])c1 (stereo unspecified)	none (no result: Nrf2 activator, ELG1 repair inh, BRCA1 expr up)
CCOC(=O)C1CCN(C(=O)c2oc3ccc(S(=O)(=O)N4CC(C)CC(C)C4)cc3c2C)CC1 (stereo unspecified)	ELG1 repair inh 10µM
O=S1(=O)c2ccccc2N(Cc2cccc(F)c2)c2ccccc21	none (no result: IL2 activator, ELG1 repair inh, BRCA1 expr up)
CCN(CC)S(=O)(=O)c1ccc2c(c1)c(=O)c(C(=O)N1CCN(c3cccc(C)c3)C(C)C1)cn2C (stereo unspecified)	none (no result: IL2 activator, ELG1 repair inh)
CC(=O)N1CCc2cc(S(=O)(=O)NCCC(=O)Nc3ccc4c(c3)OCCO4)ccc21	ELG1 repair inh inconclusive, BRCA1 expr up 11µM
O=C(c1ccc(Cl)c(Cl)c1)N1CCN(c2ccccn2)CC1	none
CCOC(=O)c1c(C)nc2c(c1C)/C(=N/O)CC(C)(C)C2	ELG1 repair inh 18.4µM
CCc1nc(Nc2ccc(F)c(Cl)c2)c2c3c(sc2n1)CCCC3	none (no result: IL2 activator, ELG1 repair inh)
C/C(=N\Nc1ccc(F)cc1F)c1ccccc1O	ELG1 repair inh inconclusive
CC(=O)Nc1ccc2c(CSc3nnc(-c4cccnc4)n3-c3ccc(C)cc3C)cc(=O)oc2c1	ELG1 repair inh 9.2µM
c1ccc(-c2nc(N3CCOCC3)c3ccccc3n2)nc1	ELG1 repair inh 16µM
CCN(C(=O)Cc1cccs1)c1nnc(-c2cc(OC)c(OC)c(OC)c2)s1	ELG1 repair inh 2.91µM
COc1cccc(N(C(=O)CCl)C(C(=O)NCCc2ccccc2)c2cccs2)c1 (stereo unspecified)	Nrf2 activator inconclusive, ELG1 repair inh 16µM
O=C(O)COc1ccc2occ(C(=O)c3ccccc3)c2c1	none
Cc1cc2oc3c(c(=O)c2cc1C)C(c1cccc(Br)c1)N(Cc1ccco1)C3=O (stereo unspecified)	ELG1 repair inh 0.631µM
Cc1cccc(N2CCN(C(=O)c3c(C)nn(Cc4ccccc4Cl)c3C)CC2)c1C	ELG1 repair inh 21µM
C[C@@H]1CN([C@H](C)CO)C(=O)c2cc(NC(=O)Nc3ccc(C(F)(F)F)cc3)ccc2O[C@H]1CN(C)S(=O)(=O)c1ccc(Cl)cc1	ELG1 repair inh inconclusive
CCOc1cc(C2NN=C(c3ccccc3)S2)ccc1OCc1ccccc1Cl (stereo unspecified)	Nrf2 activator inconclusive, ELG1 repair inh inconclusive
O=C1CN(c2ccccc2)C(=S)N1C(=O)c1ccccc1	ELG1 repair inh inconclusive, BRCA1 expr up 7.1µM
